Results filed as inconclusive are left out. Where a call stands in place of a potency, no number is given. The source made the active and inactive calls. Unless noted, the call rests on the fitted dose curve; in most records, active means well fitted curve in the direction sought with a large enough effect; inconclusive means small, poorly fitted or top-dose-only effect, or another doubt; inactive means no such curve, though single readings can be large; an effect the other way counts as inactive or inconclusive.
Key:
[1] = biological target: Peptidyl-prolyl cis-trans isomerase NIMA-interacting 1 (Homo sapiens) (UniProt Q13526); assay: qHTS Validation Assay to Find Inhibitors of Pin1 (AID 504536; active means well fitted inhibition curve with a large enough effect in the polarisation, with a control signal flat, not every such curve was filed as active; the % refers to the polarisation; further: potency means the concentration at half of the fitted maximal effect)
How it was run: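 Fluorescence polarization competition: compounds (titration) displace HiFluor-488-labeled Pin1-1b peptide from Pin1 (0.3 uM final) in pH 7.5 HEPES buffer with DTT, 10 min at room temperature; %Activity normalized to no-enzyme wells, curves fitted.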

[2] = biological target: Phosphoglycerate kinase, glycosomal (Trypanosoma brucei brucei) (UniProt P07378); assay: qHTS Validation Assay to Find Inhibitors of Phosphoglycerate Kinase (AID 504547); further: potency means the concentration at half of the fitted maximal effect
How it was run: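 Inhibition of the enzyme is judged by a Kinase-Glo Plus luminescent signal following a one-hour incubation at room temperature. Because 1,3-BPG is unstable, it is made in situ by GAPDH at 100nM final; no-PGK wells define the baseline.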

[3] = biological target: phosphoglycerate mutase (Leishmania major) (UniProt Q4Q090); assay: qHTS Validation Assay to Find Inhibitors of Phosphoglycerate Mutase (AID 504548); settings: Potency: inhibition qHTS; further: series mostly up to about 58 µM
How it was run: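 Lm PGAM at 1.25 nM final with substrate in 100 mM TEA pH 7.6, 5 mM MgCl2, 0.01% Tween-20; 45 min at room temperature. Kinase-GloPlus added, 10 min, end-point luminescence read.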

[4] = qHTS for Inhibitors of ATXN expression: Validation of Cytotoxic Assay (AID 588349); further: potency means the concentration at half of the fitted maximal effect
How it was run: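 HEK293 cells treated with titrated compound for 72 hr at 37 degrees C; viability read as intracellular ATP by CellTiter Glo luminescence.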

[5] = qHTS for Inhibitors of ATXN expression: Validation (AID 588378); further: nearly all actives have a fitted effect of over 75% in size; further: potency means the concentration at half of the fitted maximal effect
How it was run: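 Luminescence from an ATXN2-FFLuc reporter in HEK293 cells served as read-out after 24 h compound treatment at 37 degrees C; CellTiter-Fluor fluorescence was recorded first to assess viability.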

[6] = biological target: Ubiquitin carboxyl-terminal hydrolase 1 (Homo sapiens) (UniProt O94782); assay: Inhibitors of USP1/UAF1: Pilot qHTS (AID 504865); further: nearly all actives have a fitted effect of over 35% in size; further: potency means the concentration at half of the fitted maximal effect
How it was run: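 USP1/UAF1 complex (1nM) preincubated with compound 15 min at room temperature, then Ub-Rho substrate (150nM final) added. Fluorescence read kinetically at 480/540 nm, 6 reads every 60 seconds. Buffer: 50mM HEPES pH 7.8, 0.5mM EDTA, 0.1 mg/ml BSA, 1mM TCEP, 0.01% Tween-20.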

[7] = biological target: DNA dC->dU-editing enzyme APOBEC-3G (Homo sapiens) (UniProt Q9HC16); assay: qHTS for inhibitors of Vif-A3G interactions: Validation (AID 588379); further: potency means the concentration at half of the fitted maximal effect
How it was run: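 HeLa cells stably expressing Vif and A3G-eYFP, 700 cells/well, incubated overnight at 37 deg C, then exposed to compound overnight at 37 deg C. Inhibition of Vif-mediated degradation read as increased yellow fluorescence (Ex 488/Em 500-530) by laser-scanning cytometry.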

[8] = biological target: Estrogen receptor (Homo sapiens) (UniProt P03372); assay: qHTS assay for small molecule antagonists of estrogen receptor alpha signaling (AID 588513; active means well fitted curve in the direction sought with a large enough effect in the signal ratio, with a control signal flat, not every such curve was filed as active; the % refers to the signal ratio)
How it was run: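 ER-alpha-UAS-bla GripTite HEK 293 cells in medium with 2% charcoal/dextran-treated FBS were preincubated 4 h at 37 C, dosed with compound (1:2 titration), stimulated with 0.5nM 17-beta-estradiol for 18 h, then read by CCF4 beta-lactamase fluorescence.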

[9] = biological target: Estrogen receptor (Homo sapiens) (UniProt P03372); assay: qHTS assay for small molecule agonists of estrogen receptor alpha signaling (AID 588514; calls by dose curve; further: nearly all actives have a fitted effect of over 70% in size)
How it was run: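 ER-alpha-UAS-bla GripTite HEK293 cells, 5000/well in 2% charcoal/dextran-stripped FBS medium, treated with compound titrations 18 h at 37 C. CCF4 beta-lactamase read by fluorescence after 2 h RT; normalised to 20 nM 17-beta-estradiol (100%) and DMSO (0%), Hill fit for EC50 and efficacy.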

Chain of Peptidyl-prolyl cis-trans isomerase NIMA-interacting 1 (Homo sapiens) (Q13526 whole entry, looked up): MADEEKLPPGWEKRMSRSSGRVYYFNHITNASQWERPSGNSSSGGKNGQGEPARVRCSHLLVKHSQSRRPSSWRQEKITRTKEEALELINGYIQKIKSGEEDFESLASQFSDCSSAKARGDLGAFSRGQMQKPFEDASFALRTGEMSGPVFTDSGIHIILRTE
Chain of phosphoglycerate mutase (Leishmania major) (Q4Q090 1-553): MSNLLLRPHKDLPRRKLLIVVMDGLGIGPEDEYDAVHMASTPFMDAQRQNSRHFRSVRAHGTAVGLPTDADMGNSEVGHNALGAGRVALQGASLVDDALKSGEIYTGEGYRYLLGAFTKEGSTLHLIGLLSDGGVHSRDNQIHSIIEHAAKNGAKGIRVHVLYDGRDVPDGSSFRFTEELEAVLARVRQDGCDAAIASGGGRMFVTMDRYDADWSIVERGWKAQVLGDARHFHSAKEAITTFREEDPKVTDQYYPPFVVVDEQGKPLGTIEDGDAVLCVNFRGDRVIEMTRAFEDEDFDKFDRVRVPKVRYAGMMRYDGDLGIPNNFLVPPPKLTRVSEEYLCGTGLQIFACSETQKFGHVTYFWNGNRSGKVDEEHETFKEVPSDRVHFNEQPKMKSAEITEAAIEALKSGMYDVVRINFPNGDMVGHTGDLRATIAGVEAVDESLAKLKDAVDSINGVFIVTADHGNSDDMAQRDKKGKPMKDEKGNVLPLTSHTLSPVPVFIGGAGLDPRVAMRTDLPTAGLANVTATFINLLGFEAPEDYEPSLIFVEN
Chain of DNA dC->dU-editing enzyme APOBEC-3G (Homo sapiens) (Q9HC16 whole entry, looked up): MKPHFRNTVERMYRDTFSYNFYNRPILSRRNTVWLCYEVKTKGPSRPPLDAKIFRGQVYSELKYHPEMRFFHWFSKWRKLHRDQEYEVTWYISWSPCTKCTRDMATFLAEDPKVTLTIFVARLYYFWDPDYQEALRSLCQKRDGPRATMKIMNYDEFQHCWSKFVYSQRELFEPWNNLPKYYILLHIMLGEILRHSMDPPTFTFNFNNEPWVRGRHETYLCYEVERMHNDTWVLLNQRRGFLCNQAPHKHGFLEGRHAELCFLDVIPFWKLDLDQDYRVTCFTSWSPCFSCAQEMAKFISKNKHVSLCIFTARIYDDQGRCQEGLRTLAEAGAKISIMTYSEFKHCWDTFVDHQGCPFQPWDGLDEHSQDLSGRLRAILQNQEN
Chain of Ubiquitin carboxyl-terminal hydrolase 1 (Homo sapiens) (O94782 whole entry, looked up): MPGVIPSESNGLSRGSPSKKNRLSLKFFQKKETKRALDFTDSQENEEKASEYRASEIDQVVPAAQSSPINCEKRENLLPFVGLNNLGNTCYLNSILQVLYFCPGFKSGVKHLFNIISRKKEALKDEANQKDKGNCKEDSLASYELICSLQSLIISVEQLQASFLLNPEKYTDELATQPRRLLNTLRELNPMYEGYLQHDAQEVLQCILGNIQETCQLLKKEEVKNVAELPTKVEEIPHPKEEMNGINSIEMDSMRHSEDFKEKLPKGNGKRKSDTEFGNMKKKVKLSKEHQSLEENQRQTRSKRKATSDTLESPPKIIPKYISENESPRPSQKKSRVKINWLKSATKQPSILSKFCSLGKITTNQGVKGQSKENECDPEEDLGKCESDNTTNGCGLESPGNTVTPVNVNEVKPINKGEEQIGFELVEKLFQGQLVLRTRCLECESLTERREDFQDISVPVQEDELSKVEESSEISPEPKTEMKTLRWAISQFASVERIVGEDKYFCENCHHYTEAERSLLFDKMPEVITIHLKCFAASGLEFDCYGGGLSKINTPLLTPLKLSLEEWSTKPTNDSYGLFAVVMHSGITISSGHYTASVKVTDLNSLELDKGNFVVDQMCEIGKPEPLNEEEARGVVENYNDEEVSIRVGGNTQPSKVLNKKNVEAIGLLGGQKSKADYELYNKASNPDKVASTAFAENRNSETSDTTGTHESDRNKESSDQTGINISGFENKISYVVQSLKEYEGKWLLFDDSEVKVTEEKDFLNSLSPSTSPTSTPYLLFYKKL
Chain of Phosphoglycerate kinase, glycosomal (Trypanosoma brucei brucei) (P07378 whole entry, looked up): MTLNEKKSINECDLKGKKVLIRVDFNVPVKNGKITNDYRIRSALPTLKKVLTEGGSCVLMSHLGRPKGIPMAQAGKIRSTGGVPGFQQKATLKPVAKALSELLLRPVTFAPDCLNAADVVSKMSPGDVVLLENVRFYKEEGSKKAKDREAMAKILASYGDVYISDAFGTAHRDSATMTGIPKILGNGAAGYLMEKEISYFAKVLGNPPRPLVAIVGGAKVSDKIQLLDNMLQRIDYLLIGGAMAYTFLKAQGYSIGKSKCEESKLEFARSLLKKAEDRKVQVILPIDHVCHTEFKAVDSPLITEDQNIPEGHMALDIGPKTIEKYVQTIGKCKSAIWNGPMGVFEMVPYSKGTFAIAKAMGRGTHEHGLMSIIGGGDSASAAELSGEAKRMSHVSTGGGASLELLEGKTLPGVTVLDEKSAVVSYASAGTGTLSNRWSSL
Chain of Estrogen receptor (Homo sapiens) (P03372 whole entry, looked up): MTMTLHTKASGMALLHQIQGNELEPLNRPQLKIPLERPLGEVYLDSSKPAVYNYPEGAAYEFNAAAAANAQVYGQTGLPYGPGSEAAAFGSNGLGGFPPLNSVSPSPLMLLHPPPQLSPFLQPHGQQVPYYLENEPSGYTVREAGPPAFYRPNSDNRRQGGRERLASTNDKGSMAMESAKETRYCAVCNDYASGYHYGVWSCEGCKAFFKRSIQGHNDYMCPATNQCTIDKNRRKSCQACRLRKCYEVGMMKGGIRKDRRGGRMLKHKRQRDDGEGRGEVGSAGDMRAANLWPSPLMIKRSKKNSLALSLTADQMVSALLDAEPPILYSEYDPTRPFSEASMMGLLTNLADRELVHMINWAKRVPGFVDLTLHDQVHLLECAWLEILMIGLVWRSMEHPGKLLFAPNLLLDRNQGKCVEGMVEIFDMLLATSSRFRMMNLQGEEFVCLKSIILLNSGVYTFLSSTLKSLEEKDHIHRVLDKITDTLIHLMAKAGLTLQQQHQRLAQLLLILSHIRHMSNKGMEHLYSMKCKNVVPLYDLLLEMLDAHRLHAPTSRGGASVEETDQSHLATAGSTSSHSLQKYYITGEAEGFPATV

CC1OC1P(=O)(O)O (configuration not stated)
Potency [1]: inactive | Potency [2]: inactive | Potency [3]: inactive | Potency [4]: inactive | Potency [5]: inactive

Nc1nc(Cl)nc2c1ncn2[C@@H]1O[C@H](COP(=O)(O)OP(=O)(O)OP(=O)(O)O)[C@@H](O)[C@H]1O
Potency [1]: 30.1 µM (active) | Potency [2]: inactive | Potency [3]: inactive | Potency [6]: inactive | Potency [4]: inactive | Potency [5]: inactive

NC(N)=NC(=O)c1nc(Cl)c(N2CCCCCC2)nc1N
Potency [1]: inactive | Potency [2]: inactive | Potency [3]: inactive | Potency [6]: inactive | Potency [5]: inactive

CCOC(=O)C1=C(C)NC(C)=C(C(=O)OCC)C1c1c(F)c(F)c(F)c(F)c1F
Potency [1]: inactive | Potency [2]: inactive | Potency [3]: inactive | Potency [4]: inactive | Potency [5]: inactive

O=C(CCCCCN1CCN(c2ccccc2-c2ccccc2)CC1)NC1CCCc2ccccc21 (configuration not stated)
Potency [1]: inactive | Potency [2]: inactive | Potency [3]: inactive | Potency [6]: inactive | Potency [4]: 15.8 µM (active) | Potency [5]: 20 µM (active)

O=C(/C=C/c1ccc(O)c(O)c1)OCCc1ccccc1
Potency [1]: inactive | Potency [2]: inactive | Potency [3]: inactive | Potency [5]: inactive

CC(C)NC[C@@H](O)c1ccc(O)c(O)c1
Potency [2]: inactive | Potency [3]: inactive | Potency [6]: inactive

Nc1ncnc2c1c(I)cn2[C@@H]1C[C@H](N)[C@@H](O)[C@H]1O
Potency [1]: inactive | Potency [2]: inactive | Potency [3]: inactive | Potency [6]: inactive | Potency [5]: 10 µM (active)

N#C/C(=C\c1ccc(O)c(O)c1)C(=O)c1ccc(O)c(O)c1
Potency [1]: 1.69 µM (active) | Potency [2]: 0.757 µM (active) | Potency [6]: inactive | Potency [4]: inactive | Potency [5]: inactive

CCC1C(=O)OCC1Cc1cncn1C (configuration not stated)
Potency [1]: inactive | Potency [2]: inactive | Potency [3]: inactive | Potency [5]: inactive | Potency [7]: inactive

O=C(O)CC1CC(c2ccccc2)=NO1 (configuration not stated)
Potency [1]: inactive | Potency [2]: inactive | Potency [3]: inactive | Potency [6]: inactive | Potency [4]: inactive | Potency [5]: inactive

C=CC(=O)c1ccc(CCCCCC)cc1
Potency [1]: inactive | Potency [2]: inactive | Potency [3]: inactive | Potency [6]: 56.2 µM (active) | Potency [4]: inactive | Potency [5]: inactive

CSc1nc(N)c2ncn([C@@H]3O[C@H](COP(=O)(O)OP(=O)(O)OP(=O)(O)O)[C@@H](O)[C@H]3O)c2n1
Potency [2]: inactive | Potency [3]: inactive | Potency [6]: inactive | Potency [4]: inactive | Potency [5]: inactive

Cc1ccc(S(=O)(=O)/C=C/C#N)cc1
Potency [1]: inactive | Potency [2]: inactive | Potency [3]: inactive | Potency [6]: inactive | Potency [5]: 10 µM (active)

NCC1OC(O[C@H]2[C@H](O)[C@@H](OC3C(O)C(N)CC(N)C3OC3OC(CO)C(O)C(O)C3N)O[C@@H]2CO)C(N)C(O)C1O (some centres not stated)
Potency [1]: inactive | Potency [2]: inactive | Potency [3]: inactive | Potency [4]: inactive | Potency [5]: inactive

O=C(Nc1ccccc1)c1cc([N+](=O)[O-])ccc1Cl
Potency [1]: inactive | Potency [2]: inactive | Potency [3]: inactive | Potency [6]: inactive | Potency [4]: inactive | Potency [5]: inactive | Potency [7]: inactive | outcome [8]: inactive | Potency [9]: inactive

CCc1c(C(=O)NCCc2ccc(N3CCCCC3)cc2)[nH]c2ccc(Cl)cc12
Potency [1]: inactive | Potency [2]: inactive | Potency [3]: inactive | Potency [6]: inactive | Potency [4]: inactive | Potency [5]: inactive

N#C/C(=C\c1ccc(-c2cc(Cl)ccc2Cl)o1)C(=O)Nc1cccc2ncccc12
Potency [2]: inactive | Potency [3]: inactive | Potency [6]: 15.8 µM (active)

O=C1NC(=O)/C(=C/c2ccc3nccnc3c2)S1
Potency [1]: inactive | Potency [2]: inactive | Potency [3]: inactive | Potency [4]: inactive | Potency [5]: inactive

COc1ccccc1N1CCN(CCN(C(=O)c2ccc(I)cc2)c2ccccn2)CC1
Potency [1]: inactive | Potency [2]: inactive | Potency [3]: inactive | Potency [6]: inactive | Potency [5]: inactive

COc1cc2nc(N3CCN(C(=O)OCc4ccccc4)C(C(=O)NC(C)(C)C)C3)nc(N)c2cc1OC (configuration not stated)
Potency [1]: inactive | Potency [2]: inactive | Potency [3]: inactive | Potency [6]: inactive | Potency [5]: inactive

Cc1cc2c(cc1Cl)N(C(=O)Nc1ccc(Oc3cccnc3C)nc1)CC2
Potency [1]: inactive | Potency [2]: inactive | Potency [3]: inactive | Potency [6]: 44.7 µM (active) | Potency [5]: 17.8 µM (active)

CCOC(=O)N1CCN(/[N+]([O-])=N/Oc2ccc([N+](=O)[O-])cc2[N+](=O)[O-])CC1
Potency [1]: inactive | Potency [2]: inactive | Potency [3]: inactive | Potency [5]: inactive

CSc1ccccc1N1CCN(CCCCCC(=O)NC2CCCc3ccccc32)CC1 (configuration not stated)
Potency [1]: inactive | Potency [2]: inactive | Potency [3]: inactive | Potency [6]: inactive | Potency [5]: 22.4 µM (active)

O=C(OCc1ccccc1)c1ccccc1
Potency [6]: inactive

CO/N=C(\C(=O)N[C@@H]1C(=O)N2C(C(=O)O)=C(COC(C)=O)CS[C@H]12)c1csc(N)n1
Potency [3]: inactive | Potency [6]: inactive | Potency [4]: inactive | Potency [5]: inactive

Nc1ccc(C(=O)O)c(O)c1
Potency [6]: inactive

N=C(N)N
Potency [6]: inactive

N#C/C(=C\c1ccc(O)c(O)c1)C(=O)NCCCc1ccccc1
Potency [2]: inactive | Potency [3]: inactive | Potency [7]: inactive

O=C1C(SCCO)=C(SCCO)C(=O)c2ccccc21
Potency [3]: inactive | Potency [6]: 15.8 µM (active) | Potency [5]: 4.47 µM (active) | Potency [7]: 4.73 µM (active)

CC1(C)[C@@H](O)CC[C@]2(C)[C@H]3C(=O)C=C4[C@@H]5C[C@@](C)(C(=O)O)CC[C@]5(C)CC[C@@]4(C)[C@]3(C)CC[C@@H]12
Potency [6]: inactive

Cc1ccc(C(=O)c2ccc(CC(=O)O)n2C)cc1
Potency [6]: inactive

CCCCCC[C@@H](O)C/C=C\CCCCCCCC(=O)O
Potency [6]: inactive

CC(C(=O)O)c1ccc2c(c1)[nH]c1ccc(Cl)cc12 (configuration not stated)
Potency [6]: inactive

O=C(O)[C@H](O)[C@@H](O)[C@H](O)[C@H](O)CO
Potency [6]: inactive

CCN(CC)c1ncnc2c1ncn2[C@@H]1O[C@H](COP(=O)(O)OP(=O)(O)C(Br)(Br)P(=O)(O)O)[C@@H](O)[C@H]1O
Potency [2]: inactive | Potency [3]: inactive | Potency [6]: inactive | Potency [4]: inactive | Potency [5]: inactive

Reference: PubChem BioAssay (NCATS)
